# Reference: publication PMC7862700, “An all-to-all approach to the identification of sequence-specific readers for epigenetic DNA modifications on cytosine”
# Experiments:
# Experiment in all cases: DAPPL (digital affinity profiling via proximity ligation, sequencing); 10 mM Tris-HCl pH 7.5, 50 mM NaCl, 1 mM DTT, 4% glycerol, room temperature, 30 min; GST-TFs on glutathione beads, 16-mer random dsDNA library, 0.1% formaldehyde crosslink after washing; high values mean tight binding
# FEV = biological target: T1, FEV (Homo sapiens, UniProt Q99581 1-238); conditions: protein: recombinant; tags: N-terminal GST; dsDNA, one strand shown
# T1 sequence: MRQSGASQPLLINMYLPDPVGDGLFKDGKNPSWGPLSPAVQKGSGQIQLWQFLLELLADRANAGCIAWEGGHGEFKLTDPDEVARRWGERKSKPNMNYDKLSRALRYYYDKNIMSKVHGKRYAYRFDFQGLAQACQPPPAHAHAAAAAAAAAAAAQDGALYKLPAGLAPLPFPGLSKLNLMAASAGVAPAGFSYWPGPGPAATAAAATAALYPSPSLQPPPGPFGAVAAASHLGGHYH
# Summary of the method: (§1)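 The binding signal reported is, for every hexamer, its read frequency for a factor over its read frequency for the tag-only sample. Reads came from pools of yeast-expressed, GST-fused human transcription factors on glutathione beads, barcoded with DNA and mixed with that sample, which were incubated with 200 nmole of a random double-stranded 16-mer DNA library in Tris/NaCl/DTT/glycerol buffer at room temperature for 30 min. After washing, the pools were crosslinked with 0.1% formaldehyde, proximity-ligated with BsaI/T4 ligase for 1 h at 37 °C, PCR-amplified and sequenced on an Illumina NextSeq500.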
# ETV5 = ETV5 (Homo sapiens, UniProt P41161 1-510); conditions: protein: recombinant; tags: N-terminal GST; dsDNA, one strand shown
# Chain of ETV5 (P41161 whole entry): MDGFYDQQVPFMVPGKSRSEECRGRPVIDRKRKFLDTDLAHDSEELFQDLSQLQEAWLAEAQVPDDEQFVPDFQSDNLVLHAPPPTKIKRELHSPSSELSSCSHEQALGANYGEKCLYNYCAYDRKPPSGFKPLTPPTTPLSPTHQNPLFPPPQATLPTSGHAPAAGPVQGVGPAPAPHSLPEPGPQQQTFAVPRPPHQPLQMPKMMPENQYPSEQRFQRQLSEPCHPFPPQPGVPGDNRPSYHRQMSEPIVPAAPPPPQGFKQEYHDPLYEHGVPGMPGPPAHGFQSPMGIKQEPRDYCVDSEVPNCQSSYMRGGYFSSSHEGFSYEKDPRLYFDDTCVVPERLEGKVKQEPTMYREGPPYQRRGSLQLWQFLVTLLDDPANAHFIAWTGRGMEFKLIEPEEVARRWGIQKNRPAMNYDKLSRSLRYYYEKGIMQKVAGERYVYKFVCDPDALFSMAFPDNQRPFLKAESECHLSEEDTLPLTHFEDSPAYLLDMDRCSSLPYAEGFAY
# Summary of the method: as §1
# HSF1 = HSF1 (Homo sapiens, UniProt Q00613 1-529); conditions: protein: recombinant; tags: N-terminal GST; chain copies: 3; dsDNA, one strand shown
# Chain of HSF1 (Q00613 whole entry): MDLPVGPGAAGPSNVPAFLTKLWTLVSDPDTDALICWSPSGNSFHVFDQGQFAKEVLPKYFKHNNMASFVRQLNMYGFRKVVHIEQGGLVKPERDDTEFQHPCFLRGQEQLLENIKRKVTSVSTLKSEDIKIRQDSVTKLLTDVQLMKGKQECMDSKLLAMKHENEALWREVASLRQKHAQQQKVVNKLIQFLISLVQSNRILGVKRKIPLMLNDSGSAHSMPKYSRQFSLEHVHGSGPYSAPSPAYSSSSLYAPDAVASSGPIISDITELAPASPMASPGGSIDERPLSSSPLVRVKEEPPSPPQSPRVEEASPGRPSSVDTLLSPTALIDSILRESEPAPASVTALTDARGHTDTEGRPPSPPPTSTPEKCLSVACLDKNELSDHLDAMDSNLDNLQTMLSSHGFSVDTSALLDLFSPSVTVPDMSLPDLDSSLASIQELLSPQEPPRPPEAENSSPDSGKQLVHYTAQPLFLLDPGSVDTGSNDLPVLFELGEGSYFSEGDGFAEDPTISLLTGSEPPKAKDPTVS
# Summary of the method: as §1
# SPIC = biological target: T2, SPIC (Homo sapiens, UniProt Q8N5J4 1-248); conditions: protein: recombinant; tags: N-terminal GST; dsDNA, one strand shown
# T2 sequence: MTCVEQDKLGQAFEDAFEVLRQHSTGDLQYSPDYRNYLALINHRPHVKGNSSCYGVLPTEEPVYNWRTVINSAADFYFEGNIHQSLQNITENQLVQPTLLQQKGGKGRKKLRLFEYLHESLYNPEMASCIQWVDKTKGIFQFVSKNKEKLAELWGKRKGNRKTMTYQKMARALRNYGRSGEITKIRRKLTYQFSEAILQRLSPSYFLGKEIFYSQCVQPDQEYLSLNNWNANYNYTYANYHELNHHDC
# Summary of the method: as §1
# ELF4 = ELF4 (Homo sapiens, UniProt Q99607 1-663); conditions: protein: recombinant; tags: N-terminal GST; dsDNA, one strand shown
# Chain of ELF4 (Q99607 whole entry): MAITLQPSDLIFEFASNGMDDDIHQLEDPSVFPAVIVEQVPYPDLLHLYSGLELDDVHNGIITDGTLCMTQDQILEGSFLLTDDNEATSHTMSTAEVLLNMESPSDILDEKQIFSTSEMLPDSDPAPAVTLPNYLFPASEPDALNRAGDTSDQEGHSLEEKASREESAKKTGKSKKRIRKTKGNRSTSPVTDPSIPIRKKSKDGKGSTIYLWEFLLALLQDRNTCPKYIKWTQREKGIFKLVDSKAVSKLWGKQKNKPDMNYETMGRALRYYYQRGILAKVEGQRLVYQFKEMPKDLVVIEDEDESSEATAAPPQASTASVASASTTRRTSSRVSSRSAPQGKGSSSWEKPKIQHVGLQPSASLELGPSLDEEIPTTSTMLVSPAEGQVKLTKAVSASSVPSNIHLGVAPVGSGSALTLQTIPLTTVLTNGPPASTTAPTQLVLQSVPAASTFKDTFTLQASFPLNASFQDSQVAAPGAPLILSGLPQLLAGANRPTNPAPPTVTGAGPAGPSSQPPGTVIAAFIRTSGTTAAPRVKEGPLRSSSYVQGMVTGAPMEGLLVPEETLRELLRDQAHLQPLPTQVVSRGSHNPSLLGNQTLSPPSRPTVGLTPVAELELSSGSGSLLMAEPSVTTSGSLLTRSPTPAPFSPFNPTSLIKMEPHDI
# Summary of the method: as §1
# ELK4 = biological target: T3, ELK4 (Homo sapiens, UniProt P28324-2 1-405); conditions: protein: recombinant; tags: N-terminal GST; dsDNA, one strand shown
# T3 sequence: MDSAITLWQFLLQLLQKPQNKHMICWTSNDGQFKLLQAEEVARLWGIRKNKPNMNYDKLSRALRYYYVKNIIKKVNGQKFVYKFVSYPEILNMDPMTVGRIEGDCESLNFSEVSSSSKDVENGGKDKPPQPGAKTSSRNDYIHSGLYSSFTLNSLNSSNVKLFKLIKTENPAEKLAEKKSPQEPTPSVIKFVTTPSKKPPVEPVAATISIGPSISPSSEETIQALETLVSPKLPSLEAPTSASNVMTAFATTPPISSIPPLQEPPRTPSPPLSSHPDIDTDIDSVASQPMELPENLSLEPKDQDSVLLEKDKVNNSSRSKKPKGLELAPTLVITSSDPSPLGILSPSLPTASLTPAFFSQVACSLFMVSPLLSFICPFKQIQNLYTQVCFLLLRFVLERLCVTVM
# Summary of the method: as §1
# ETV2 = biological target: T4, ETV2 (Homo sapiens, UniProt O00321 1-342); conditions: protein: recombinant; tags: N-terminal GST; dsDNA, one strand shown
# T4 sequence: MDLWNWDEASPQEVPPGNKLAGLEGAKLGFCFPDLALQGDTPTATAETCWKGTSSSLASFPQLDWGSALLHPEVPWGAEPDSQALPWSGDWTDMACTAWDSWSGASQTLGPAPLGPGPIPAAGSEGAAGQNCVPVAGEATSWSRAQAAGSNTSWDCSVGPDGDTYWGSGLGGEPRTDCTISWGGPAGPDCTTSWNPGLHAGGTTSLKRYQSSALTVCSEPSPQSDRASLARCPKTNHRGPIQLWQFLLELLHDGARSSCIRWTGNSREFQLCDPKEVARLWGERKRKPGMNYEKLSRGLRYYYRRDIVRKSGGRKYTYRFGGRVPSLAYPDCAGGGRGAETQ
# Summary of the method: as §1
# ELF3 = biological target: T5, ELF3 (Homo sapiens, UniProt P78545 1-371); conditions: protein: recombinant; tags: N-terminal GST; dsDNA, one strand shown
# T5 sequence: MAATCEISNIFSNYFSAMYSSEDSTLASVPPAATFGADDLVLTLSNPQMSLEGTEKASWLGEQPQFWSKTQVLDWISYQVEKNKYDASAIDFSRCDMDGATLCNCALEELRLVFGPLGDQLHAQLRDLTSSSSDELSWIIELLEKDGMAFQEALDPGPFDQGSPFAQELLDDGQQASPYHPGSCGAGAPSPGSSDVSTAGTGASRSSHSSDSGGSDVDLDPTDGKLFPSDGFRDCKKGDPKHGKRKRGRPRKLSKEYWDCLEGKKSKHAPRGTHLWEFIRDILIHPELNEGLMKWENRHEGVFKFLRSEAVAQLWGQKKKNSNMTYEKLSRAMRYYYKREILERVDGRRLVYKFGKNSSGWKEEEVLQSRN
# Summary of the method: as §1
# ETV1 = ETV1 (Homo sapiens, UniProt P50549 1-477); conditions: protein: recombinant; tags: N-terminal GST; dsDNA, one strand shown
# Chain of ETV1 (P50549 whole entry): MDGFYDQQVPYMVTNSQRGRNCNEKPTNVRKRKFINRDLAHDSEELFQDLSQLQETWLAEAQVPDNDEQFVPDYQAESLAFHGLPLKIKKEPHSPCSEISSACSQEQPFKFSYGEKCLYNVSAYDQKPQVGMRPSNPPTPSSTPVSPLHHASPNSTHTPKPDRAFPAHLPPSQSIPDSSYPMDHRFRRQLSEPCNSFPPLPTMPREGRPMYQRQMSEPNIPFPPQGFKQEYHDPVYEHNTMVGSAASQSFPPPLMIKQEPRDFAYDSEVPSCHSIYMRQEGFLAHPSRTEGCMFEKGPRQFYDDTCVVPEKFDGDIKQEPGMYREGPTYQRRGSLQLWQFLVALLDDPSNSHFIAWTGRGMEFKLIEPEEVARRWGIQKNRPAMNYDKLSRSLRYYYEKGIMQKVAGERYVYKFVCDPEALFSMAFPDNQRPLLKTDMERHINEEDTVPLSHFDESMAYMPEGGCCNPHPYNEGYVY
# Summary of the method: as §1
# ERF = biological target: T6, ERF (Homo sapiens, UniProt P50548 1-548); conditions: protein: recombinant; tags: N-terminal GST; dsDNA, one strand shown
# T6 sequence: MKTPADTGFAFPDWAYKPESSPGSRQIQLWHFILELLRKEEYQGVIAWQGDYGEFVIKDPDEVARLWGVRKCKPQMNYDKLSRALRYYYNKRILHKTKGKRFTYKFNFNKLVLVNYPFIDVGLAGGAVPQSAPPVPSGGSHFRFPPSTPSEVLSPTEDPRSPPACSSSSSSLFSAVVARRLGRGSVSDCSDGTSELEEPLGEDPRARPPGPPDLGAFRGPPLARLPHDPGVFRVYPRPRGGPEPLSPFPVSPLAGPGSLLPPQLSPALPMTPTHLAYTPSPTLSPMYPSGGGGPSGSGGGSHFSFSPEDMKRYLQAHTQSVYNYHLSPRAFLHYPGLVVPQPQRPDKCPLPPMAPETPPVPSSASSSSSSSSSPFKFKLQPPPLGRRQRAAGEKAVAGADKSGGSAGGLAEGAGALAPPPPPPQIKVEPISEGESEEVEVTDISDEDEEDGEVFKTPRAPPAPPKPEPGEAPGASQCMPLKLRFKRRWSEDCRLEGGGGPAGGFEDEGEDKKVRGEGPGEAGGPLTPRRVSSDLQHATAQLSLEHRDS
# Summary of the method: as §1
# ETV3L = biological target: T7, ETV3L (Homo sapiens, UniProt Q6ZN32 1-361); conditions: protein: recombinant; tags: N-terminal GST; dsDNA, one strand shown
# T7 sequence: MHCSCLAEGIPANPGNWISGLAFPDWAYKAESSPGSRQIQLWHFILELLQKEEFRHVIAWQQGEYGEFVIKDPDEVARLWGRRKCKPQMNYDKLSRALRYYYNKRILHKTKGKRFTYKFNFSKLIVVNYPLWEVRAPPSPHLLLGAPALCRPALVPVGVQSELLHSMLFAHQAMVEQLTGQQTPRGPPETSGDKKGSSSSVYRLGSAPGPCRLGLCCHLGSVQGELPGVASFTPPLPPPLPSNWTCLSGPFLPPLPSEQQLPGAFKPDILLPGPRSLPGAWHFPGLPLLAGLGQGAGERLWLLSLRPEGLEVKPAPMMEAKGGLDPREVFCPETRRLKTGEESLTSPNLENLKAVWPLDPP
# Summary of the method: as §1
# ETS2 = biological target: T8, ETS2 (Homo sapiens, UniProt P15036 1-469); conditions: protein: recombinant; tags: N-terminal GST; dsDNA, one strand shown
# T8 sequence: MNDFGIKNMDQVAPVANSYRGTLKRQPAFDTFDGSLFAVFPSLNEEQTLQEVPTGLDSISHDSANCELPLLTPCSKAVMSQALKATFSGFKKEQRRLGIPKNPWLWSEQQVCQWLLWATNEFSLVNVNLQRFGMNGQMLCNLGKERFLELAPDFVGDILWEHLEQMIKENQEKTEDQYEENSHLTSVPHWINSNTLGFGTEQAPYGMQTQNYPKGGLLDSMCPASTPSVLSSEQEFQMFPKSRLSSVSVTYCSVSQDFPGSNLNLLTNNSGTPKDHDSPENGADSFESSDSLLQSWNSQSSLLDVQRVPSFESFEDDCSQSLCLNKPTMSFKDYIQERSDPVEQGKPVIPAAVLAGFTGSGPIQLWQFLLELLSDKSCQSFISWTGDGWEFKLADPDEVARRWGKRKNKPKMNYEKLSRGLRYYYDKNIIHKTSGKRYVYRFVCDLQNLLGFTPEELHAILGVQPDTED
# Summary of the method: as §1
# SPDEF = biological target: T9, SPDEF (Homo sapiens, UniProt O95238 1-335); conditions: protein: recombinant; tags: N-terminal GST; dsDNA, one strand shown
# T9 sequence: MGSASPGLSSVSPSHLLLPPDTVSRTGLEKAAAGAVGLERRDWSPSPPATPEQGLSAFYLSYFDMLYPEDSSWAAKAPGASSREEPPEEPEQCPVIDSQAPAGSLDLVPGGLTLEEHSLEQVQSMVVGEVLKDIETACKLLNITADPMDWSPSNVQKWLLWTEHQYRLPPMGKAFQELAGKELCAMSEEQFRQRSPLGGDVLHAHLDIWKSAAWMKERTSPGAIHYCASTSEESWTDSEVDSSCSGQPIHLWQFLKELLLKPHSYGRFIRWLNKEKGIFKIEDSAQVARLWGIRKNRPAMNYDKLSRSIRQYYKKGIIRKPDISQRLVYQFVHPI
# Summary of the method: as §1
# ETV7 = biological target: T10, ETV7 (Homo sapiens, UniProt Q9Y603 1-341); conditions: protein: recombinant; tags: N-terminal GST; dsDNA, one strand shown
# T10 sequence: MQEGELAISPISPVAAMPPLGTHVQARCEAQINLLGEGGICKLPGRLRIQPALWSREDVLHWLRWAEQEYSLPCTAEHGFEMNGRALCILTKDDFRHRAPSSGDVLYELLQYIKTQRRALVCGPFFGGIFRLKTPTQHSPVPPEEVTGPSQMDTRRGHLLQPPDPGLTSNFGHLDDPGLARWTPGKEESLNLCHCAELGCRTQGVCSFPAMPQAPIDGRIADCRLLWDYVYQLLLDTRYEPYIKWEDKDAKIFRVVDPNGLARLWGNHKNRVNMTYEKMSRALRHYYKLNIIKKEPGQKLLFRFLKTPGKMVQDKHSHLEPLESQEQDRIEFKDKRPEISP
# Summary of the method: as §1
# ELF5 = biological target: T11, ELF5 (Homo sapiens, UniProt Q9UKW6-2 1-255); conditions: protein: recombinant; tags: N-terminal GST; dsDNA, one strand shown
# T11 sequence: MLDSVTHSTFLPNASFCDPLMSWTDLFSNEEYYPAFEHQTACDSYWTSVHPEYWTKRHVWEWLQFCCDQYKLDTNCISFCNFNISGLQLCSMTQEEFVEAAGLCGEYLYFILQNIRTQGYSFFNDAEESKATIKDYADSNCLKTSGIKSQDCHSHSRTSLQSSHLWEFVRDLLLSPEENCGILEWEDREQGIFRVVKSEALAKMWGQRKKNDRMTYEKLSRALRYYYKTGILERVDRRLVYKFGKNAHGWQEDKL
# Summary of the method: as §1
# ETV3 = biological target: T12, ETV3 (Homo sapiens, UniProt P41162-2 1-143); conditions: protein: recombinant; tags: N-terminal GST; dsDNA, one strand shown
# T12 sequence: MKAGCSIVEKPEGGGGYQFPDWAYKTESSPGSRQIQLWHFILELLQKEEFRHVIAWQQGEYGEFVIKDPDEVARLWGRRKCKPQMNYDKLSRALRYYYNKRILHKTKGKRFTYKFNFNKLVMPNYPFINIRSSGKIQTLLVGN
# Summary of the method: as §1
# ETV6 = ETV6 (Homo sapiens, UniProt P41212 1-452); conditions: protein: recombinant; tags: N-terminal GST; dsDNA, one strand shown
# Chain of ETV6 (P41212 whole entry): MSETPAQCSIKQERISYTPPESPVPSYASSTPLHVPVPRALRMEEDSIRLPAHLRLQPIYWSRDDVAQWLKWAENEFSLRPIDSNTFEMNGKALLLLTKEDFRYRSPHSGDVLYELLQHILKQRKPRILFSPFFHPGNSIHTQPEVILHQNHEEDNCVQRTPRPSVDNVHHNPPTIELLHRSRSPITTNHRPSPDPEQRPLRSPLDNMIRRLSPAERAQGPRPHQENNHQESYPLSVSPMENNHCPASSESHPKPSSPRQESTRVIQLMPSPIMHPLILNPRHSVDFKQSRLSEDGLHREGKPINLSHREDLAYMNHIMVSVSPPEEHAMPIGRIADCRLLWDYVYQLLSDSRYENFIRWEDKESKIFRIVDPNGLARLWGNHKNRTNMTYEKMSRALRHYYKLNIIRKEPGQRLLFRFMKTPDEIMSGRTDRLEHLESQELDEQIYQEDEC
# Summary of the method: as §1
sequence,measurement,setting,value
GATGCC,binding signal,FEV,"1.41 fold enrichment (6-mer frequency, TF over GST control)"
same,binding signal,ETV5,"1.46 fold enrichment (6-mer frequency, TF over GST control)"
same,binding signal,HSF1,"1.08 fold enrichment (6-mer frequency, TF over GST control)"
same,binding signal,SPIC,"1.22 fold enrichment (6-mer frequency, TF over GST control)"
same,binding signal,ELF4,"1.31 fold enrichment (6-mer frequency, TF over GST control)"
same,binding signal,ELK4,"1.42 fold enrichment (6-mer frequency, TF over GST control)"
same,binding signal,ETV2,"1.28 fold enrichment (6-mer frequency, TF over GST control)"
same,binding signal,ELF3,"1.4 fold enrichment (6-mer frequency, TF over GST control)"
same,binding signal,ETV1,"1.36 fold enrichment (6-mer frequency, TF over GST control)"
same,binding signal,ERF,"1.36 fold enrichment (6-mer frequency, TF over GST control)"
same,binding signal,ETV3L,"1.39 fold enrichment (6-mer frequency, TF over GST control)"
same,binding signal,ETS2,"1.33 fold enrichment (6-mer frequency, TF over GST control)"
same,binding signal,SPDEF,"1.52 fold enrichment (6-mer frequency, TF over GST control)"
same,binding signal,ETV7,"1.27 fold enrichment (6-mer frequency, TF over GST control)"
same,binding signal,ELF5,"1.35 fold enrichment (6-mer frequency, TF over GST control)"
same,binding signal,ETV3,"1.39 fold enrichment (6-mer frequency, TF over GST control)"
same,binding signal,ETV6,"1.32 fold enrichment (6-mer frequency, TF over GST control)"
